Sfp inh – blocks B. subtilis Sfp PPTase activity; Biochemical Sfp PPTase activity, qHTS; Potency, µM, usual class: inhibitors; hit rate 3.5% among 310,000;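 further: the enzyme is Sfp with the accession as filed and its product quenches rhodamine fluorescence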
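Compounds were incubated with enzyme (final 15 nM) for 15 min at room temperature before substrate addition started the reaction. Fluorescence at 525 nm excitation, 598 nm emission was recorded immediately and after 30 minutes.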
BAZ2B block – inhibitors of human BAZ2B bromodomain | hit rate 4.4% among 360,000 | Q9UIF8 | AlphaScreen BAZ2B-H3K14Ac peptide displacement | Potency, µM (titrated, usually from 114 µM), hits mostly inhibitors; further: nearly all actives have a fitted effect of over 60% in size
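Complex of BAZ2B and biotin-H3K14Ac (50 nM apiece) forms over 30 min at RT, then faces library compounds up to 110 uM for another 30 min; AlphaScreen beads added, 20 min dark incubation, luminescence read.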
L3MBTL1 block – blocks human L3MBTL1; hit rate 0.66% among 230,000; Potency, µM (titrated, usually from 57.1 µM), usual class: inhibitors; AID 485360; AlphaScreen L3MBTL1–H3K9me1 peptide binding; further: nearly all actives have a fitted effect of over 60% in size
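AlphaScreen proximity signal between nickel-chelate acceptor and streptavidin donor beads (final 10 ug/mL) reports binding of 50 nM L3MBTL1 to 75 nM biotin-H3 K9me1 peptide; complex incubated with compounds 30 min at room temperature; cefsulodin titration as control.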
HP1b chromo inh – inhibitors of HP1-beta chromodomain binding to methylated histone tails | Potency, µM (series often up to 114 µM), usual class: inhibitors | P83916 | AlphaScreen HP1-beta / biotin-H3K9me3 peptide binding | hit rate 0.56% among 390,000 | AID 540317; further: nearly all actives have a fitted effect of over 70% in size
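HP1-beta protein (50 nM final) preincubated 30 min at room temperature with biotinylated H3(1-18)K9me3 peptide (50 nM) in PBS pH 7.4, 0.01% Tween-20, then compound added for 30 min. AlphaScreen streptavidin donor/nickel chelate acceptor beads (10 ug/mL final), 30 min dark, luminescence read.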
G9a block – inhibitors of human histone lysine methyltransferase G9a; Q96KQ7; G9a H3K9 monomethylation, AlphaScreen, 2 h; Potency, µM (top dose mostly 102 µM), most hits filed as inhibitors; hit rate 8.8% among 350,000; further: nearly all actives have a fitted effect of over 75% in size
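Methyltransferase reactions run at room temperature for 2 h (20 nM enzyme, 500 nM biotin-H3K9 peptide, 20 uM SAM) after a 15 min compound preincubation; product detected by AlphaScreen beads and anti-H3K9me1 antibody.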
JMJD2A Tudor – blocks the human JMJD2A Tudor domain; O75164; hit rate 4.4% among 390,000; AlphaScreen JMJD2A-Tudor / H3K4me3 peptide binding; Potency, µM (top dose mostly 114 µM), hits mostly inhibitors; further: nearly all actives have a fitted effect of over 50% in size
Each line names hits and unclear results; the compound was inactive in the other large screens. In the library only some 12% were active in any assay of this set; here they are far more common. The call rests on the fitted dose curve; in most records, active means well fitted curve in the direction sought with a large enough effect; inconclusive means small, poorly fitted or top-dose-only effect, or another doubt; inactive means no such curve, though single readings can be large; an effect the other way counts as inactive or inconclusive.

O=C(/C=C/c1ccco1)Oc1ccc(C(=S)N2CCOCC2)cc1	G9a block inconclusive, JMJD2A Tudor 18µM (no result: L3MBTL1 block)
CC(C)C[C@@H](CNCC(=O)[C@H](CC(=O)O)NC(=O)c1[nH]cnc1C(=O)N[C@H](CN)CC(C)C)NC(=O)c1nc[nH]c1C(=O)N[C@@H](Cc1ccccc1)C(=O)O	JMJD2A Tudor 50µM (no result: Sfp inh, BAZ2B block, L3MBTL1 block, G9a block)
Clc1ccc(Cl)c(OCCCCN2CCNCC2)c1	BAZ2B block inconclusive, G9a block inconclusive
Cc1ccc(C(=O)Nc2nnc(SCc3cc(=O)n4ccc(C)cc4n3)s2)cc1	none (no result: Sfp inh, L3MBTL1 block)
Cc1ccc(NC(=O)C2(C)Cc3ccccc3C(=O)O2)c(C)c1 (stereo unspecified)	none (no result: Sfp inh, L3MBTL1 block)
CC(C)(C)c1ccc(OCCn2ccccc2=O)cc1	JMJD2A Tudor 3.5µM
CC(NC(=O)Cc1cc(F)cc(F)c1)C(=O)NC(C(=O)OC(C)(C)C)c1ccccc1 (stereo unspecified)	none (no result: BAZ2B block, L3MBTL1 block, HP1b chromo inh, G9a block, JMJD2A Tudor)
c1ccc(Nc2nc(-c3ccccc3)nc3ccccc23)cc1	none
COc1ccccc1C1NC(=O)NC(C)=C1C(=O)OC1CCCC(C)C1 (stereo unspecified)	none
COc1ccc(-c2nc(C#N)c(N3CCCCC3)o2)cc1	BAZ2B block 28.2µM, HP1b chromo inh 56.2µM, JMJD2A Tudor inconclusive (no result: L3MBTL1 block)
Cc1cc(C(=O)OCC(=O)N2CCOCC2)c(C)n1-c1ccccc1	none (no result: Sfp inh, BAZ2B block, G9a block)
O=C(CSc1n[nH]c(=O)[nH]c1=O)Nc1ccc2c(c1)C(=O)c1ccccc1C2=O	BAZ2B block 50µM, L3MBTL1 block 28µM, HP1b chromo inh 11µM, JMJD2A Tudor inconclusive (no result: G9a block)
CC(=O)NC(c1ccc([N+](=O)[O-])cc1)c1c(O)ccc2ccccc12 (stereo unspecified)	G9a block 45µM, JMJD2A Tudor inconclusive
CN(C)S(=O)(=O)c1cccc(NC(=O)Cn2cc(C(F)(F)F)cc(Cl)c2=O)c1	none (no result: BAZ2B block)
CCOC(=O)CC(=O)CSc1nc2sc(C)cc2c(=O)n1Cc1ccco1	none (no result: L3MBTL1 block)
O=C(NC1CCN(Cc2ccccc2)CC1)c1ccccc1OCc1ccccc1Cl	JMJD2A Tudor inconclusive (no result: L3MBTL1 block)
Cc1[nH]c(=O)c(C#N)c(C)c1Cl	none
COc1ccc2c(c1)C(=O)/C(=C/C=C/c1ccccc1)CC2	G9a block 32µM
Cc1ccc(Nc2nc(CSc3nnc(-c4ccccc4C)n3C)cs2)cc1	Sfp inh inconclusive, BAZ2B block inconclusive, G9a block 32µM, JMJD2A Tudor 79µM
COc1ccc(C(=O)CSc2cc(C)[nH]c(=O)n2)cc1	BAZ2B block 50µM, G9a block inconclusive, JMJD2A Tudor inconclusive (no result: L3MBTL1 block)
COc1ccc(CCN(C)CCCOc2ccc(S(=O)(=O)c3[nH]c4ccccc4c3C(C)C)cc2)cc1OC	Sfp inh 40µM (no result: BAZ2B block, L3MBTL1 block, HP1b chromo inh, G9a block, JMJD2A Tudor)
O=C(CSC(=S)N1CCCC1)N(Cc1nnc(-c2ccccc2Cl)o1)C1CC1	G9a block inconclusive (no result: Sfp inh)
CC(C)NC(=O)c1sc(=S)n2c1[nH]c(=O)c1ccc(C(=O)NCCc3ccc(Cl)cc3)cc12	G9a block 44.7µM, JMJD2A Tudor 35.5µM (no result: L3MBTL1 block)
CCS(=O)(=O)N1CCN(Cc2ccc([N+](=O)[O-])cc2)CC1	Sfp inh 79µM, BAZ2B block 50µM, HP1b chromo inh inconclusive, G9a block inconclusive, JMJD2A Tudor 5.6µM
Nc1ccc(Cc2ccc(N)c(O)c2)cc1O	BAZ2B block inconclusive, HP1b chromo inh inconclusive, G9a block 50µM, JMJD2A Tudor 40µM

Bioassay records from PubChem.
